Our source for the inhibition values is PubChem BioAssay AID488857 (Sanford-Burnham Center for Chemical Genomics, 2010).

Screen size: about 1,400 compounds; about 560 (40%) were called active. The set was probably picked from earlier hits. The list shows a part of the results. Values without a mark were called inactive.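 How the source made its calls: active means mean inhibition over duplicate tests at 10 µM above 50%; inactive means the rest.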

A word on the inhibition: it is the percentage by which the read-out fell short of the control.

The assay is described as follows: ASC/caspase-1 reporter retest in S. cerevisiae at one dose, specificity check for NALP1 project (AID 488857). To be noted: S. cerevisiae ASC/Caspase-1, beta-galactosidase luminescence, 24 h; at 10 µM; active compounds read high.
As for `COC(=O)c1cc(=O)n(-c2ccccc2)c(=Nc2ccccc2)s1`, the inhibition was 61.7% (active).
With `COc1cc(N2C(=O)CSC2=S)cc(OC)c1OC` the figure was 81.3% (active); with `CC1(O)N(Cc2ccccc2)C(=O)OC12CCCCC2` (centres undefined), 45.9%.
For `COC(=O)C(Cc1ccccc1)NC(=O)COc1ccc(C(C)(C)C)cc1` (centres undefined) the value was 34.1%; for `O=C(COc1cccc2ccccc12)N1CCN(c2ccccc2)CC1`, 52% (active); for `O=C(O)CC1NC(=S)N(c2ccccc2)C1=O` (centres undefined), 31.6%.
`O=C(c1ccc(Br)s1)N1CCN(C/C=C/c2ccccc2)CC1`: the inhibition is 55.4% (active).
Take `CN(C)c1ccc(/C=N/NC(=O)c2nnn(-c3nonc3N)c2CN(C)c2ccccc2)cc1`: the inhibition was 20.1%.
In the case of `COc1ccc(CCNC(=O)C2CCN(S(=O)(=O)c3ccc(Cl)cc3)CC2)cc1OC`, the inhibition is 23.4%.
Consider `CSc1ccc(/C=C/C(=O)c2ccc(NC(C)=O)cc2)cc1`, for which the inhibition is 75.5% (active).
`CN1CCN(C2=C(Cl)C(=O)N(CCc3ccccc3)C2=O)CC1`: the inhibition is 47.1%.
With `CN(C)CCCN(C(=O)CCS(=O)(=O)c1ccccc1)c1nc2cc3c(cc2s1)OCO3` the figure was 70.2% (active); with `CN(C)CCN(Cc1ccccc1)c1nccc(N(C)C)c1C#N`, 26.8%.
In the case of `CCCCNC(=O)Nc1nnc(-c2ccc(Cl)cc2)o1`, the inhibition is 54.4% (active).
With `Cc1noc2ncc(C(=O)c3cc(F)ccc3O)cc12` the figure was 27.6%; with `Cc1ccc(OCc2nc(-c3ccc(Cl)cc3)n[nH]2)cc1`, 78.2% (active); with `CCCCC(C(=O)NC1CCCC1)N(Cc1ccco1)C(=O)Cn1nnc(-c2ccc(F)cc2)n1` (centres undefined), 31.1%.
With `COc1ccccc1NS(=O)(=O)c1ccc(NC(=O)Cc2cccs2)cc1`, the inhibition is 33.9%.
In the case of `OCCNc1c2ccccc2nc2c(F)c(F)c(F)c(F)c12`, the inhibition is 23.1%.
For `Cc1sc(NC(=O)c2cc3ccccc3oc2=O)c(C(=O)OC(C)C)c1-c1ccccc1`, the inhibition was 36%.
With `COc1ccc(C(=O)Cn2c(C(=O)/C=C/c3ccccc3)nc3ccccc32)cc1`, the inhibition was 39%.
With `CSc1ccc(C(=O)C2CCCN(C(=O)c3ccc4c(c3)no[n+]4[O-])C2)cc1` (centres undefined), the inhibition was 19.9%.
For `COCCN=C1Sc2nc3ccc(C)cc3cc2CN1Cc1ccco1` the value was 57.1% (active).
Regarding `OC(CN1CCN(Cc2ccccc2)CC1)Cn1c2ccccc2c2ccccc21` (centres undefined), the inhibition was 56.6% (active).
On to `O=S(=O)(Nc1cccnc1)c1cccs1`, for which the inhibition was 25.8%.
As for `COc1ccc(CNc2cccc(F)c2)cc1Br`, the inhibition was 72.2% (active).
With `COc1ccc(CNCCSc2nnnn2C)cc1OC`, the inhibition was 40.2%.
In the case of `Cc1ccc(N2C(=O)c3ccc(C(=O)O)cc3C2=O)cc1C`, the inhibition is 37.3%.
For `CC[n+]1c(/C=C2\Sc3ccccc3N2C)ccc2cccc(C)c21` the value was 98.1% (active); for `Cc1nc2cc(C(=O)NCc3ccc4c(c3)OCO4)ccc2n1-c1ccc(Br)cc1`, 58.9% (active); for `Nc1ccc(C(=O)Nc2nc3ccccc3s2)cc1`, 75.4% (active).
Regarding `CC1CCN(CCOc2ccc(Cl)c(Cl)c2)CC1`, the inhibition was 56.5% (active).
Take `CC[n+]1c(/C=C/c2ccc(N(C)C)cc2)ccc2ccccc21`: the inhibition was 96.5% (active).
For `CCOc1ccc(CNC(=O)c2cc3oc4ccccc4c3n2C)cc1` the value was 32.7%.
For the compound `CCOC(=O)C1CCCCN1Cc1cccc(F)c1` (centres undefined), the inhibition is 27.4%.
Consider `O=C(NC(=O)N1CCN(c2ccc(F)cc2)CC1)c1ccccc1`, for which the inhibition was 53% (active).
On to `CCOc1nc(-c2ccccc2Cl)ccc1C#N`, for which the inhibition is 45.4%.
As to `CCOC(=O)CSc1nnc(-c2ccccc2)c(=O)[nH]1`, the inhibition is 45%.
Regarding `COc1ccc(NC(=S)N(C(C)C)C2CCN(C(C)C)CC2)cc1Cl`, the inhibition was 25.9%.
Take `CC1(C)COC(/C=C/c2ccc([N+](=O)[O-])cc2)=N1`: the inhibition is 83.1% (active).
As to `CC(=O)N1N=C(c2ccc3ccccc3c2)OC1(C)C`, the inhibition was 86.5% (active).
Consider `CN(C)CCNC=C(C(=O)Nc1ccc(Cl)cc1Cl)C(=O)Nc1ccc(Cl)cc1Cl`, for which the inhibition is 36%.
On to `Oc1c(Cl)cc(Cl)c2c1NCCC2`, for which the inhibition is 64.7% (active).
With `Cc1cc(NC(=O)/C=C/c2ccccc2Cl)no1` the figure was 51.1% (active).
With `COc1ccc(CCNC(=O)CN2CCC(C)CC2)cc1OC` the figure was 28.1%.
For the compound `Cc1cc(C(=O)COC(=O)c2ccc[nH]c2=O)c(C)n1-c1ccccc1`, the inhibition was 57.5% (active).
Consider `CC1CCCC(NC(=O)C2CCN(S(=O)(=O)N3CCCCC3)CC2)C1C` (centres undefined), for which the inhibition is 36.5%.
For `Cc1ccccc1-c1ccc(C(=O)Nc2cccc(F)c2)o1` the value was 56.5% (active); for `CC(=O)NS(=O)(=O)c1ccc(NC(=O)CSc2ccccc2)cc1`, 18.9%; for `Cc1ccc(S(=O)(=O)c2nc(C)oc2NCc2ccccc2)cc1`, 34.9%.
For `CC(C)Oc1ccc(NC(=O)CCC(=O)O)cc1`, the inhibition was 28.5%.
With `CC/C(=N\NC(=O)c1ccccc1Cl)c1ccc(Br)s1`, the inhibition was 38.1%.
On to `CCOC(=O)C1=NN(C(=O)c2ccc(C)cc2)C(O)(c2ccc(Cl)cc2)C1` (centres undefined), for which the inhibition is 50.6% (active).
For `CCN(CC)c1ccc(/C=C2/SC(=O)N(C(C)C)C2=O)o1`, the inhibition was 71% (active).
On to `CC1CCCCC1NC(=O)/C(C#N)=C/c1ccccc1F` (centres undefined), for which the inhibition is 74.2% (active).
For `CCc1cccc(OCCN2CCCC2)c1` the value was 41.1%; for `Cc1cccc(C(=O)NNC(=O)CN2C(=O)c3ccccc3C2=O)c1`, 32.6%.
For `CN(C)Cc1ccccc1COc1ccccc1`, the inhibition is 31.8%.
For `CCOC(=O)c1c(C)[nH]c(C)c1C(=O)COC(=O)c1cc2ccccc2cc1O` the value was 55.5% (active).
For the compound `CN(C)CCNC(=O)COc1ccc(Cl)cc1Cl`, the inhibition is 28.3%.
For the compound `COc1cc(NC(C)CCCN)c2ncccc2c1Oc1ccccc1` (centres undefined), the inhibition was 29.6%.
With `O=S(=O)(Nc1ccc(-n2cccc2)cc1)c1ccc(Cl)cc1Cl` the figure was 37.6%; with `CCOc1ccc(S(=O)(=O)N2c3ccccc3CC2C)cc1` (centres undefined), 52.7% (active); with `O=C(Nc1nc2c(c(=O)[nH]1)CCCC2)C1CC1`, 31.5%.
Regarding `COc1ccc2c(c1)C1=NN(/C(C)=C/C(C)=O)C(c3cccc(F)c3)C1CC2` (centres undefined), the inhibition was 47.5%.
With `Nc1ccc(C(=O)c2cccs2)cc1` the figure was 54.2% (active).
With `Oc1c(CN2CCCCC2)cc(Br)c2cccnc12` the figure was 49%; with `Cc1ccc(N2C(=O)CC(Sc3ccccc3C(=O)O)C2=O)cc1` (centres undefined), 26.1%; with `CCCOc1ccc(OCCSc2ncccn2)cc1`, 50.8% (active).
